MmCpn inh: M. maripaludis TRiC chaperonin inhibition; 330,000 tested, 0.031% active; purified Mm-Cpn ATPase, ADP Transcreener TR-FRET; Potency, µM (titrated, usually from 76.9 µM), for inactives: at the top dose activity, negative = inhibition, actives largely listed as inhibitors; AID 504842; further: potency means the concentration at half of the fitted maximal effect; on the % scale 0 is the no-effect control and ±100 the full control effect; nearly all actives have a fitted effect of over 80% in size
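Purified archaeal chaperonin (25 nM final) was preincubated with compound for 10 min at 37°C, then ATP (10 uM final) was added for 30 min at 37°C in Tris pH 7.4/KCl/MgCl2/DTT buffer. ADP was quantified by HTRF Transcreener TR-FRET.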
PTHR1 ag: PTHR1 (human) receptor agonism | Potency, µM (highest dose often 115 µM), inactives show at the top dose activation, hits mostly activators | Q03431 | 410,000 tested, 0.075% active | HEK293 GP2 PTHR1 cells, GloSensor cAMP luminescence, 1 h; further: potency means the concentration at half of the fitted maximal effect; nearly all actives have a fitted effect of over 55% in size
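HEK-293-derived GP2 cells expressing PTHR1 and a GloSensor cAMP reporter, 3,000/well, plated overnight, given luciferin plus IBMX (each 0.5 mM as added) for 1 h at 37 °C, then compound for 1 h at 37 °C. Luminescence was read after 15 min at room temperature.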
ERG Ets-DNA blk: ERG Ets/DNA interaction inhibition. P11308. AID 624246. Potency, µM (titrated, usually from 76.9 µM), inactives show at the top dose FP activity, negative = inhibition, actives largely listed as inhibitors. 370,000 tested, 0.028% active. fluorescence polarization, His-ERG Ets domain / labelled DNA; active means well fitted inhibition curve with a large enough effect in the polarisation, with a control signal flat; inconclusive means small, poorly fitted or top-dose-only effect, or effect the other way, or a change in a side signal; inactive means no such curve, though single readings can be large or run the other way; the % refers to the polarisation;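 further: polarization taken with two DNA probes labelled with fluorescein and Texas red; potency means the concentration at half of the fitted maximal effect; % of control where 0% means no effect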
Target sequence (P11308 whole entry, looked up, the tested form may be a part): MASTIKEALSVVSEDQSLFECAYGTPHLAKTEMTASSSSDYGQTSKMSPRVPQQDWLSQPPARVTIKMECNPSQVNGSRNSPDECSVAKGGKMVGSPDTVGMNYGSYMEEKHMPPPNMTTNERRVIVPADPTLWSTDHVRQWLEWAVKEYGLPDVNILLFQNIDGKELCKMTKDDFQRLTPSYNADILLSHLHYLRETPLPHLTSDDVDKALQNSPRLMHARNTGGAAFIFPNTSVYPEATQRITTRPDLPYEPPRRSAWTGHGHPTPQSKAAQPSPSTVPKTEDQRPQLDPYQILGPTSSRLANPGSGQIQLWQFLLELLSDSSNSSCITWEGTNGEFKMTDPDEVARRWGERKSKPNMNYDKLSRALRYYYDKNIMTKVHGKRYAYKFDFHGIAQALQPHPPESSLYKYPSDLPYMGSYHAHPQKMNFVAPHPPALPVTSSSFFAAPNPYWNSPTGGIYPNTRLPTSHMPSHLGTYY
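His-tagged ERG Ets domain (1 uM in the protein solution; 300mM KCl, 50mM Tris-HCl, 1mM EDTA, 1mM DTT, pH 7.5) received compound, then a probe mix of 5 nM fluorescein-DNA and 100nM Texas-615-DNA. Fluorescence polarization was read for both dyes.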
CCT modulator: cytosolic chaperonin activity modulation; activity change, % (no concentration beside the values), hits read low; purified chaperonin ATPase assay, HTRF ADP detection, 30 min; AID 651819; 360,000 tested, 0.3% active; in the data active means activity change below about -30%; further: on the % scale 0 is the no-effect control and ±100 the full control effect
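First, chaperonin was dispensed at 40 nM or 20 nM final depending on batch activity. Next, compounds were pinned at 76 uM and ATP added at 10 uM. After 30 min at 37 °C, ADP detection reagents ran 30 min at ambient temperature.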
RGS4 inhibitor: human RGS4 inhibition. P49798. Transcreener GDP fluorescence polarization, RGS4-accelerated GTP hydrolysis. Potency, µM (titrated, usually from 114 µM), for the others: at the highest dose activity change, negative = inhibition, actives largely listed as inhibitors. 390,000 tested, 0.039% active; further: potency means the concentration at half of the fitted maximal effect; on the % scale 0 is the no-effect control and ±100 the full control effect; nearly all actives have a fitted effect of over 75% in size
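MLSMR compounds (23 nl, pin-transferred) preincubated 10 min at room temperature with a 500nM (2x) first reagent, then RGS4 at 900nM (2x) plus Transcreener GDP mix added; fluorescence polarization (620/688 nm) read before and after 90 min at 30 °C.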
The depositor's hits bear a star; i = inactive; ? = inconclusive; nt = no result shown; [ ] = another dose, or the depositor's remark. In the library only some 0.36% were active in any assay of this set; here they are far more common. Unless noted, the call rests on the fitted dose curve; in most records, active means well fitted curve in the direction sought with a large enough effect; inconclusive means small, poorly fitted or top-dose-only effect, or another doubt; inactive means no such curve, though single readings can be large; an effect the other way counts as inactive or inconclusive.

SMILES | MmCpn inh | PTHR1 ag | ERG Ets-DNA blk | CCT modulator | RGS4 inhibitor
O=C(CC(c1ccco1)C1CCCCC1=O)c1ccco1 (configuration not stated) | 0% | i | -1% | -38* | -18%
O=C(COCc1cc(-c2cccs2)on1)NCc1ccc(Cl)cc1 | nt | -25% | 4% | nt | -22%
CC1(C)C2CCC1(C)C(OC(=O)CSc1nc(N)cc(=O)[nH]1)C2 (configuration not stated) | -2% | i | 0% | -70* | -15%
Cc1ccc(C)c(S(=O)(=O)NCCN2CCOCC2)c1 | -1% | -6% | -1% | -31* | 15%
Cc1cccc(NC(=O)CNCC(=O)Nc2cccc(C)c2C)c1C | 1% | -23% | 16% | -49* | 9%
CCOC(=O)CCc1c(C)c2c(C)nn(-c3ccccc3)c2[nH]c1=O | 1% | -18% | 6% | -34* | 2%
Cc1nn(CC(C)C)c(Cl)c1C(=O)NCC1CCCO1 (configuration not stated) | nt | -10% | nt | 1 | nt
CC(=O)N1CCC(N(CCN2CCOCC2)C(=S)Nc2c(C)cccc2C)CC1 | ? | -21% | 11% | -35* | -10%
CCC(C)NC(=O)c1ccc2nc(-c3cccs3)c(-c3cccs3)nc2c1 (configuration not stated) | nt | nt | nt | nt | -2%
CC1CCC(NC(=O)C2(C)CCC(=O)N2Cc2cccnc2)CC1 (configuration not stated) | -1% | -10% | -3% | -36* | 8%
COc1ccc(-c2c(-c3ccccc3OC)sc3ccccc23)cc1 | 14µM* | -37% | -14% | -2 | 8%
O=C(NCc1nnc(SCc2ccccc2)n1-c1ccc(F)cc1)C12CC3CC(CC(C3)C1)C2 | 0% | -26% | 9% | -68* | -9%
O=C(NCCc1nc2ccccc2n1CCOc1ccc(Cl)cc1)C1CCCCC1 | nt | nt | -5% | nt | ?
COC(=O)c1c(-c2ccc(S(C)(=O)=O)cc2)sc2cc(OC)ccc12 | 35µM* | -27% | 14% | 1 | ?
COC(=O)c1ccccc1Nc1ccccc1 | -1% | i | 0% | -32* | -12%
Cc1nn(-c2ccccc2)c2c1N(CCCC(=O)NCc1ccc(N(C)C)cc1)C(=O)CS2 | nt | -3% | -2% | nt | -8%
COc1cccc(OCc2cc(C(=O)N3CCC(c4ccncc4)CC3)no2)c1 | -2% | -93% | 1% | -1 | -14%
COc1ccc(/C=C(\C#N)c2nc3ccccc3n2C)c(OC)c1 | nt | -32% | 2% | nt | 7%
Cc1ccc(N(CC(=O)NC2CCCCCC2)S(=O)(=O)c2c(C)nn(C)c2C)cc1 | 2% | 14%[57.5 µM] | -4% | -47* | 15%
COCCCN1C(=O)c2[nH]nc(-c3ccccc3O)c2C1c1ccc(OCc2ccccc2)cc1 (configuration not stated) | nt | -90% | -2% | nt | -13%
O=C(CC(c1ccccc1)C1CCCCC1=O)c1ccco1 (configuration not stated) | -1% | i | 2% | 0 | -2%
CC(=O)Nc1ccc(NC(=O)c2ccccc2Sc2ccc([N+](=O)[O-])cc2Cl)cc1 | 1% | -27% | -3% | -34* | -1%
COC(=O)c1cc(S(=O)(=O)Nc2nn(C)c3ccccc23)oc1C | 2% | -22% | 5% | -43* | 8%
COc1ccc([C@@H]2OC2(C(N)=O)C(N)=O)cc1 | -2% | i | -5% | -2 | -2%[11.4 µM]
O=C(NCc1nnc(SCc2ccccc2)n1-c1ccccc1)C12CC3CC(CC(C3)C1)C2 | 0% | -27% | 8% | 2 | -26%
Cc1ccccc1C(=O)NCC(=O)OCC(=O)NC(C)C1CC2CCC1C2 (configuration not stated) | -1% | i | -8% | -2 | 8%
COc1ccccc1C1CCN(Cc2cccc(C(=O)N3CCC(O)CC3)c2)CC1 | -1% | i | 2% | -2 | 12%

Source: PubChem BioAssay
